According to the supplement of paper PMC9942566:
± gives the standard deviation of the averaged measurements.

test system: Serratia marcescens K904 PosmB-luxCDABE reporter (pMQ747); assay: PosmB-lux reporter fold induction (RLU/OD600 relative to no-compound control), highest over Biolog concentrations; higher = stronger Rcs reporter activation; settings: wild type K904; 4 h
Description: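 Serratia marcescens K904 (wild type) or its isogenic ΔrcsB mutant, carrying the Rcs-dependent PosmB-luxCDABE reporter plasmid pMQ747, was grown in LB at OD600 0.1 in Biolog Phenotype MicroArray plates PM11-20 for 4 h at 30-32°C. Each compound is present at 3-4 proprietary concentrations (not stated); per the Fig. S1 legend the value given is the highest fold over those wells. Three independent trials.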

O=C(OC[C@H]1O[C@@H](OC(=O)c2cc(O)c(O)c(OC(=O)c3cc(O)c(O)c(O)c3)c2)[C@H](OC(=O)c2cc(O)c(O)c(OC(=O)c3cc(O)c(O)c(O)c3)c2)[C@@H](OC(=O)c2cc(O)c(O)c(OC(=O)c3cc(O)c(O)c(O)c3)c2)[C@@H]1OC(=O)c1cc(O)c(O)c(OC(=O)c2cc(O)c(O)c(O)c2)c1)c1cc(O)c(O)c(OC(=O)c2cc(O)c(O)c(O)c2)c1 [tannic acid] (Biolog plate: PM17, well positions: F9-12) and CO/N=C(\C(=O)N[C@@H]1C(=O)N2C(C(=O)O)=C(CSc3nc(=O)c(O)nn3C)CS[C@H]12)c1csc(N)n1 [Ceftriaxone] (Biolog plate: PM11, well positions: G1-4) are within error of each other in “PosmB-lux reporter fold induction” value: 1.5 ± 0.49 for the first, 1.64 ± 0.43 for the second.

Cc1ccccc1C(OCCN(C)C)c1ccccc1 (configuration not stated) [orphenadrine] (Biolog plate: PM20, well positions: B1-4) and CN[C@@H]1[C@@H](O[C@H]2O[C@H](CO)[C@@H](N)[C@H](O)[C@H]2O)OC2C[C@@H](N)[C@@H](O[C@H]3[C@H](O)[C@@H](O)[C@H](N)C[C@@H]3N)OC2[C@@H]1O (some centres not stated) [apramycin] (Biolog plate: PM20, well positions: A5-8) are within error of each other in “PosmB-lux reporter fold induction” value: 2.77 ± 1.3 for the first, 1.85 ± 0.71 for the second.

OB(O)O [Boric acid] (Biolog plate: PM14, well positions: C1-4) and NC[C@@H]1O[C@H](O[C@H]2[C@@H](O)[C@H](O[C@@H]3[C@@H](O)[C@H](N)C[C@H](N)[C@H]3O[C@H]3O[C@H](CN)[C@@H](O)[C@H](O)[C@H]3N)O[C@@H]2CO)[C@H](N)[C@@H](O)[C@@H]1O [Neomycin] (Biolog plate: PM11, well positions: F9-12) are within error of each other in “PosmB-lux reporter fold induction” value: 1.77 ± 1.2 for the first, 1.51 ± 0.15 for the second.

With C1COCCOCCOCCOCCOCCO1 [18-crown-6 ether] (Biolog plate: PM20, well positions: D9-12) the “PosmB-lux reporter fold induction” value was 2.22 ± 0.31.
